The supplement of paper PMC3656093
± gives the standard deviation of the averaged measurements. In all, about 1,900 compounds were measured (“CD40L-induced NF-kB luciferase activity, plate-corrected, relative to DMSO (0) and IKK inhibitor VII (-100) controls”: median about 0.032, lowest 2% from about -26 on). The sample as a whole holds a higher share of the lowest values than the screen did.

system: BL2-NFkB-Luc; experiment: CD40L-induced NF-kB luciferase activity, plate-corrected, relative to DMSO (0) and IKK inhibitor VII (-100) controls (% normalized activity); higher = more NF-kB reporter activity (less inhibition); conditions: 9.4 µM; stimulus: tCD40L 64 ng/ml; 4.5 h
Procedure: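 BL2 B cells with a stable NF-kB response-element luciferase reporter (BL2-NFkB-Luc), 384-well. Cells were pre-incubated with compound at 9.4 uM for 1 h at 37 C, then stimulated with 64 ng/ml trimerized CD40L for 4.5 h; luciferase was read with Steady-Glo. Signal was normalised per plate in Genedata (median DMSO neutral control = 0, median IKK inhibitor VII at 50 uM = -100) with Assay Median plate-pattern correction; duplicate plates.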

| Compound | CD40L-induced NF-kB luciferase activity |
| --- | --- |
| O=C(Nc1ccc(N2CCOCC2)cc1)c1ccc(-c2ccccc2[N+](=O)[O-])o1 | 17.3 ± 0.45 |
| CC(=O)OCC(=O)C1=CCC2C3CCC4=CC(=O)C=CC4(C)C3(F)C(OC(C)=O)CC12C (stereo not given) | -4.87 ± 4.6 |
| COc1ccc2c3c([nH]c2c1)C1(NCC3)C(=O)Nc2ccccc21 (stereo not given) | 5.33 ± 6.5 |
| Cc1ccc(OCc2nc(-c3cccnc3)no2)cc1C | 34.5 ± 7.5 |
| C[C@H]1C[C@@H]2[C@H]([C@@H](O)C[C@@]3(C)[C@H]2CC[C@]3(O)C(=O)CO)[C@@]2(C)C=CC(=O)C=C12 | -35.94 ± 0.26 |
| Cc1ccc(C(=O)COC(=O)c2cnccn2)cc1[N+](=O)[O-] | 0.896 ± 2.4 |
| Cc1cc(O)c(C(=O)Cc2csc(C)n2)c(O)c1 | 45.9 ± 3.3 |
| CCCC1O[C@@H]2C[C@H]3[C@@H]4CCC5=CC(=O)C=C[C@]5(C)[C@H]4[C@@H](O)C[C@]3(C)[C@]2(C(=O)CO)O1 (stereo not given in full) | -26 ± 0.65 |
| CC(=O)[C@@]1(O)CC[C@H]2[C@@H]3C[C@H](C)C4=CC(=O)CC[C@]4(C)[C@H]3CC[C@@]21C | -15.7 ± 2.4 |
| CCN(CC)C1=C(Cl)C(=O)C(Cl)C12OCCO2 (stereo not given) | -4.69 ± 4.8 |
| O=C(O)CCSc1nc2ccccc2s1 | -42.3 ± 0.52 |
| C=C1C2(C(=O)Nc3ccc(SC(F)F)cc3)CCC(C2)C1(C)C (stereo not given) | 1.47 ± 2.7 |
| Cc1ccc2c(c1)C(O)(c1c(C)[nH]c3ccccc13)C(=O)N2 (stereo not given) | 3.92 ± 8.9 |
| Cc1c(OCC(=O)NC(Cc2c[nH]c3ccc(O)cc23)C(=O)O)ccc2c3c(c(=O)oc12)CCC3 (stereo not given) | 2.12 ± 6.2 |
| COc1cc(NC(=O)COc2ccccc2)c(OC)cc1NC(C)=O | 2.35 ± 11 |
| C[C@@H]1C[C@H]2[C@@H]3C[C@H](F)C4=CC(=O)C=C[C@]4(C)[C@@]3(F)[C@@H](O)C[C@]2(C)[C@@]1(O)C(=O)CO | -27.2 ± 0.89 |
| CCOc1ccccc1C(=O)NCCC(=O)O | -1.43 ± 3.9 |
| CCCCC[C@H](O)/C=C/[C@@H]1[C@@H](C/C=C\CCCC(=O)O)[C@@H](O)C[C@H]1O | -2.36 ± 2.1 |
| COc1cc2nc(-c3ccccc3)nc(N3CCCC3)c2cc1OC | 14.1 ± 1.1 |
| CCCCCC(=O)O[C@]1(C(C)=O)CC[C@H]2[C@@H]3CCC4=CC(=O)CC[C@]4(C)[C@H]3CC[C@@]21C | -8.91 ± 0.8 |
| CC(=O)[C@@]1(O)CC[C@H]2[C@@H]3CCC4=CC(=O)CC[C@]4(C)[C@H]3[C@@H](O)C[C@@]21C | -12.9 ± 3.2 |
| CCOc1ccc(C(=O)N2CCCC2C(=O)O)cc1 (stereo not given) | 2.22 ± 8 |
| CCOC(=O)C(=Cc1ccccc1OC)C(=O)OCC | -29 ± 6.1 |

| Compound | CD40L-induced NF-kB luciferase activity |
| --- | --- |
| CC(=O)OCC(=O)[C@@]1(O)CC[C@H]2[C@@H]3CCC4=CC(=O)C=C[C@]4(C)[C@H]3[C@@H](O)C[C@@]21C | -43.8 ± 2.2 |
| CCCCCCCC(=O)OCC(=O)[C@@]1(O)CC[C@H]2[C@@H]3CCC4=CC(=O)CC[C@]4(C)[C@H]3[C@@H](O)C[C@@]21C | -24.2 ± 1.8 |
| Cc1c(OC(=O)CNC(=O)OC(C)(C)C)ccc2c3c(c(=O)oc12)CCC3 | 3.02 ± 3.5 |
| O=C(c1ccc(F)cc1)[C@@H]1[C@@H](C(=O)c2ccccc2)[C@@]2(C(=O)Nc3ccccc32)[C@H]2c3ccccc3C=CN12 | 6.58 ± 1.4 |
| O=C1c2ccccc2N2C(=O)c3ccccc3C2N1Cc1ccco1 (stereo not given) | -3.98 ± 15 |
| Cc1cnc(N)c2c(=O)oc3ccccc3c12 | 41.69 ± 0.28 |
| O=c1cnn([C@@H]2O[C@H](CO)[C@@H](O)[C@H]2O)c(=O)[nH]1 | 10.5 ± 4.8 |
| O=C1C=CC(=O)C(C2=C3C(=O)N(CCc4ccccc4)CC(=O)N3CCC2)=C1 | -42.7 ± 2.4 |
| Cc1ccc(C(=O)NC(=S)NCCCN2CCOCC2)cc1 | 8.31 ± 1.3 |
| COc1ccc(/C=C/C(=O)Nc2ccccc2C(=O)O)cc1OC | -57.1 ± 1.6 |
| O=C(/C=C/c1ccc2c(c1)OCCCO2)c1ccc2ccccc2c1O | 44.2 ± 0.67 |
| COc1cc(CNCCc2c[nH]c3ccccc23)cc(Cl)c1OCC(N)=O | -2.87 ± 1.6 |
| Fc1ccc(-c2cc(-c3ccccc3)nc(-n3cccn3)n2)cc1 | -4.51 ± 1.4 |
| O=C(NCCC(c1ccccc1)c1ccco1)c1cccs1 (stereo not given) | 24.9 ± 2.2 |
| COc1cc2oc(-c3ccc(O)cc3)cc(=O)c2c(OC)c1O | 2.41 ± 4.4 |
| COc1ccc(CCCC(=O)O)c(C)c1 | 1.85 ± 1.2 |
| COc1cc(C(=O)OCCn2c(=O)c3c(ncn3CCN(C)C)n(C)c2=O)cc(OC)c1OC | -3 ± 1.3 |
| O=C(NCCc1c[nH]c2ccccc12)OCCSS(=O)(=O)O | 0.55 ± 1.4 |
| COc1ccc(CN(CCC(c2ccc(F)cc2)C2CCOC(C)(C)C2)C(=O)c2ccco2)cc1 (stereo not given) | -4.2 ± 3.9 |
| CC(=O)OCC(=O)[C@@]12OC(C)(C)O[C@@H]1C[C@H]1[C@@H]3C[C@H](F)C4=CC(=O)C=C[C@]4(C)[C@@]3(F)[C@@H](O)C[C@@]12C | -11.4 ± 5.5 |
| C[C@@H]1C[C@H]2[C@@H]3C[C@H](F)C4=CC(=O)C=C[C@]4(C)[C@@]3(F)[C@@H](O)C[C@]2(C)[C@@]1(O)C(=O)COC(=O)C(C)(C)C | -29.5 ± 1.7 |
| COc1ccc(C(=O)Nc2cccc3cccnc23)cc1OC | 19.3 ± 10 |
